# ROS inducer – inducers of reactive oxygen species in cancer cells; U2OS ROS induction, H2DCF-DA fluorescence; ROS induction (% of piperlongumine), % at 10 µM; 46,000 tested, 2% active; AID 624156; in the data active means ROS induction above about 79%, passing the limit was not always enough; inconclusive means no clear call, values can overlap the other calls;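 further: 0% = DMSO vehicle median and 100% = reference compound median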
# YB-1 expr inh – YB-1 expression inhibition; 30,000 tested, 0.37% active; delta delta Cp (YB-1 minus CDIP) (test concentration not listed); U2OS, qRT-PCR YB-1 vs CDIP delta delta Cp, 16 h; stronger effect = higher value; zero = DMSO, each unit about twofold; AID 434959;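 active means delta delta Cp rounded down to an integer at or above 3, about 3 SD of DMSO wells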;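 further: higher means less YB-1 transcript or more CDIP transcript relative to DMSO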
# PD-1 reverse act – activators reversing PD-1 mediated T-cell inhibition; primary human CD4 T cells, PD-L1 beads, CellTiter-Glo 96 h; activation, % (concentration not given with the values); 29,000 tested, under 10 active; call rule not given here;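 further: 0% = median vehicle wells and 100% = positive control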
# NOMO-1 viab – STK33 inhibitor candidate reducing NOMO-1 cell viability; inhibition, % (concentration not given with the values); NOMO-1 AML viability, CellTiter-Glo luminescence, 72 h; 37,000 tested, 7.5% active; in the data active means inhibition above about 80%; inconclusive means no clear call, values can overlap the other calls
# * marks the source's active call; other numbers are inactive results; u = inconclusive; x = not tested or not shown. The full list was thinned out, with hits kept by preference.
SMILES,ROS inducer,YB-1 expr inh,PD-1 reverse act,NOMO-1 viab
COc1ccc(CN2C(=O)C(O)(CC(=O)c3ccc(Cl)s3)c3ccccc32)cc1OC (configuration not stated),x,x,x,108.8*
CC(=O)N1C(=S)NC(=O)/C1=C\c1ccc(C(C)C)cc1,-9.0,x,x,x
Cc1ccc(S(=O)(=O)Nc2ccc3c(c2)C(=O)N([C@@H](C)CO)C[C@H](C)[C@@H](CN(C)Cc2ccc(Cl)c(Cl)c2)O3)cc1,12.7,-0.336,-1.1,106.4*
O=C1O[C@H](c2ccccc2)[C@H](c2ccccc2)N2[C@H]1[C@@H](C(=O)N1CCN(c3ncccn3)CC1)[C@]1(C(=O)Nc3ccccc31)[C@H]2c1ccccc1OCCO,169.9*,-0.214,x,x
Cc1ccc(S(=O)(=O)Nc2ccc3c(c2)C(=O)N([C@H](C)CO)C[C@H](C)[C@H](CN(C)Cc2ccc(Cl)c(Cl)c2)OCCCC[C@@H](C)O3)cc1,27.4,-0.431,-11.7,110.7*
O=C(Cn1c(SCc2cccc(C(F)(F)F)c2)nc2ccncc21)NCCC1=CCCCC1,-4.4,x,x,x
Cc1cccc(NC(c2ccc([N+](=O)[O-])cc2)c2ccc3ccc(C)nc3c2O)n1 (configuration not stated),x,x,x,111.8*
C=CCn1c(SCC(C)C)nc2sc3c(c2c1=O)CC(C)(C)OC3,18.3,x,x,x
COc1ccc(C(=O)CC2(O)C(=O)N(Cc3ccccc3Cl)c3ccc(Cl)cc32)cc1OC (configuration not stated),24.6,x,-2.2,90.1*
C[C@H]1CN([C@@H](C)CO)C(=O)c2cccc(NC(=O)Nc3ccc(C(F)(F)F)cc3)c2O[C@H]1CN(C)C(=O)Nc1ccccc1,27.0,0.259,-8.1,103.3*
COc1cccc(S(=O)(=O)N(C)C[C@@H]2Oc3ncc(C#Cc4ccc(OC)c(OC)c4)cc3C(=O)N([C@H](C)CO)C[C@@H]2C)c1,47.3,-0.288,x,x
C[C@H](CO)N1C[C@H](C)[C@H](CN(C)S(=O)(=O)c2cn(C)cn2)Oc2ncc(C#Cc3ccc(C(F)(F)F)cc3)cc2C1=O,7.4,0.129,x,x
Cc1ccc(N(CC(=O)Nc2ccccc2-c2ccccc2)S(C)(=O)=O)cc1,-18.7,x,-1.7,11.7
C[C@H]1CN([C@@H](C)CO)C(=O)c2cc(NC(=O)C3CCCCC3)ccc2O[C@@H]1CN(C)C(=O)Nc1cccc2ccccc12,4.9,0.0157,-1.4,2.1
O=C(CC1(O)C(=O)N(Cc2cccc3ccccc23)c2ccccc21)c1ccc(F)cc1 (configuration not stated),x,x,x,84.0*
CCC1=NC(C(F)(F)F)(C(F)(F)F)C2=C(CC(C)(C)CC2=O)N1Cc1ccccc1,120.4*,-0.909,-2.4,41.2
CC1NC(=O)C(C#N)=C(SCc2ccccc2)S1 (configuration not stated),93.3*,-0.0839,-4.3,74.2
Cc1ccc(NC(=O)N2CCC(N(C)C(C)C)CC2)cc1C,-12.8,x,x,x
COc1ccc(CN2C(=O)C(O)(CC(=O)c3ccc(Cl)cc3)c3ccccc32)cc1OC (configuration not stated),x,x,0.5,112.0*
Cc1ccc(S(=O)(=O)N(C)C[C@@H]2Oc3ccc(NC(=O)Nc4ccc(F)cc4)cc3CC(=O)N([C@@H](C)CO)C[C@@H]2C)cc1,14.6,0.211,-1.5,104.1*
C[C@H](CO)N1C[C@H](C)[C@@H](CN(C)Cc2ccc(Oc3ccccc3)cc2)Oc2ccc(NS(=O)(=O)c3ccc(F)cc3)cc2C1=O,u,-0.0459,-4.1,58.0
Cc1cc(=O)oc2c3c(ccc12)O/C(=C/C=C/c1ccccc1)C3=O,58.9,x,x,x
C[C@@H]1CN([C@@H](C)CO)C(=O)CCCn2nncc2CO[C@H]1CN(C)S(=O)(=O)c1ccc(Oc2ccccc2)nc1,137.9*,-0.327,x,x
COc1ccc(N(CC(=O)Nc2ccc(I)cc2)S(C)(=O)=O)cc1Cl,0.2,x,0.3,10.2
CS(=O)(=O)N(CC(=O)Nc1ccc(I)cc1)c1ccc(Cl)c(Cl)c1,-0.8,x,-7.2,89.8*
SMILES,ROS inducer,YB-1 expr inh,PD-1 reverse act,NOMO-1 viab
C[C@H](CO)N1C[C@H](C)[C@@H](CN(C)C(=O)Nc2ccc(C(F)(F)F)cc2)Oc2ccc(NC(=O)Nc3ccc(C(F)(F)F)cc3)cc2C1=O,74.4,0.121,-5.6,104.2*
N#Cc1c(C(F)(F)F)cc(-c2ccccc2)nc1SCC1COc2ccccc2O1 (configuration not stated),19.5,x,x,x
CS(=O)(=O)N(CC(=O)Nc1ccccc1C(F)(F)F)c1ccc(Cl)c(C(F)(F)F)c1,-12.1,x,-0.2,4.2
O=C1c2ccccc2C(=O)c2c1ncn2-c1ccccc1,-7.1,x,x,x
C[C@H](CO)N1C[C@H](C)[C@H](CN(C)Cc2ccc(Cl)c(Cl)c2)Oc2c(NC(=O)c3ccc(-c4nccs4)cc3)cccc2C1=O,57.8,-0.342,-5.2,108.1*
Cc1ccc(S(=O)(=O)N2c3ccccc3C(C)(c3ccccc3)CC2(C)C)cc1 (configuration not stated),51.1,-0.282,-1.1,107.5*
Cc1ccc(Nc2nc(N)nc(CC(=O)CSc3nc4ccccc4s3)n2)cc1,27.5,x,x,x
c1ccc(C2C3=C(CCCC3)SC3=C2CCCC3)cc1,11.4,0.0816,-0.6,98.1*
Cc1cccc(-n2c(C)nnc2SCC(=O)Nc2ccc(Br)cc2F)c1,-10.3,x,-0.5,-25.1
Cc1noc(C)c1S(=O)(=O)Nc1ccc2c(c1)C(=O)N([C@H](C)CO)C[C@@H](C)[C@@H](CN(C)Cc1ccc(Oc3ccccc3)cc1)O2,16.9,0.199,-1.6,105.5*
C[C@H](CO)N1C[C@H](C)[C@H](CN(C)C)Oc2ccc(NC(=O)Nc3ccc(C(F)(F)F)cc3)cc2CC1=O,-17.1,-0.657,x,41.4
CC(=O)Nc1cc(C(=O)NCCN(C)C)ccc1Sc1ccc(C)cc1,-9.6,x,x,x
O=c1cc(O)c2sc3nc4c(c(C(F)(F)F)c3c2[nH]1)CCCCC4,41.8,x,x,x
C/C(=C\C(=O)O)CCC1C(C)(O)CCC2C(C)(CO)CCCC12C (configuration not stated),-7.4,-0.0505,x,x

# Bioassay records as filed in PubChem BioAssay.
